Test [1] in a line: optical density shifts of acrAB sulA E. coli – strain DRC41, OD650, 48 h, E. coli filamentation inducer project, primary screen (AID 1152).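 Also: E. coli MC1000 strain DRC41 lacking acrAB efflux pump and sulA.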 The settings on record: higher = more signal, called active from +8 up or from −8 down.
Test [2] in a line: probe aLefty1 binding on compound microarray – biochemical, small-molecule microarray, 635/667 nm fluorescence, primary screen (AID 1153).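 Also: score merges spot fluorescence with signal-to-noise ratio from the scanned slide images.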 The note with it: higher = more signal.
Test [3] in a line: plasmodial surface anion channel blockers, osmotic lysis – cell-based, P. falciparum Indochina, OD700, 1 h, primary screen (AID 1154). The settings on record: P. falciparum Indochina infected RBC osmotic lysis, higher = more signal, called active from +8 up or from −8 down.
Test [4] can be described thus: plasmodial surface anion channel blockers, osmotic lysis – cell-based, P. falciparum Indochina, OD700, 2 h, primary screen (AID 1155).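 Also: lysis reports solute entry through the parasite surface anion channel PSAC.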 The note with it: P. falciparum Indochina infected erythrocytes, higher = more signal, called active from +8 up or from −8 down.
Test [5] in a line: changes in parasitized red cell lysis, either direction – P. falciparum Indochina, OD700, 3 h, PSAC antagonist project, primary screen (AID 1156). The note with it: P. falciparum-infected erythrocytes, osmotic lysis, higher = more signal, called active from +8 up or from −8 down.
A short description of test [6]: plasmodial surface anion channel blockers, osmotic lysis – cell-based, P. falciparum Indochina, OD700, 18 h, primary screen (AID 1157). The note with it: P. falciparum Indochina infected erythrocytes, osmotic lysis OD700, 18 h; higher = more signal, called active from +8 up or from −8 down.
The nature of test [7]: S6 kinase pathway phospho-S6 level changes – cell-based, A549, cytoblot, luminescence, serum-stimulated, primary screen (AID 1158).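 Also: serum-stimulated A549 lung adenocarcinoma cells; signal is phosphorylated S6 detected by cytoblot immunostaining with HRP secondary.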 The note with it: 5 h, higher = more signal.
In test [8] the target is NADPH oxidase 2 (Homo sapiens) (UniProt P04839). The test is described as follows: compounds shifting NOX2 Amplex Red fluorescence – cell-based, HEK293-NOX2, PMA-stimulated, NOX inhibitor project, primary screen (AID 1159). Also: test concentration not given here. The settings on record: 45 min, higher = more signal, called active from +8 up or from −8 down.
Sequence of NADPH oxidase 2 (Homo sapiens) (P04839 whole entry, looked up): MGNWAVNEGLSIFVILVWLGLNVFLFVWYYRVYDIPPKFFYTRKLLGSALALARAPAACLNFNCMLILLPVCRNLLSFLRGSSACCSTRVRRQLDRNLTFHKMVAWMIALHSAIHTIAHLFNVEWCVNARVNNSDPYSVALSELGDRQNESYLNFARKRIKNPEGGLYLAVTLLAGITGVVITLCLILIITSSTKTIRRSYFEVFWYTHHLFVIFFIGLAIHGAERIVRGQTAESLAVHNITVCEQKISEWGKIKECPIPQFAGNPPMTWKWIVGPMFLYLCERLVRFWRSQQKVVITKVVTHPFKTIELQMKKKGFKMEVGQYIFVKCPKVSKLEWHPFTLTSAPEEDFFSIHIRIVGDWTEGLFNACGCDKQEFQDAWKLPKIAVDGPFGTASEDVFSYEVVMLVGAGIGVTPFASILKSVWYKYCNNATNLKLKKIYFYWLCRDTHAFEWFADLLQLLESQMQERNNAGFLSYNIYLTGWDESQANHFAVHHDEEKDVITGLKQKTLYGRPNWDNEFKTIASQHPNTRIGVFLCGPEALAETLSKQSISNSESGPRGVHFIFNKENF
The target in test [9] is NADPH oxidase 4 (Homo sapiens) (UniProt Q9NPH5). Nature of the test: compounds shifting NOX4 Amplex Red fluorescence – cell-based, HEK293-NOX4, tetracycline-induced, NOX inhibitor project, primary screen (AID 1160). The settings on record: HEK293-NOX4, Amplex Red H2O2 fluorescence, 45 min; higher = more signal, called active from +8 up or from −8 down.
Sequence of NADPH oxidase 4 (Homo sapiens) (Q9NPH5 whole entry, looked up): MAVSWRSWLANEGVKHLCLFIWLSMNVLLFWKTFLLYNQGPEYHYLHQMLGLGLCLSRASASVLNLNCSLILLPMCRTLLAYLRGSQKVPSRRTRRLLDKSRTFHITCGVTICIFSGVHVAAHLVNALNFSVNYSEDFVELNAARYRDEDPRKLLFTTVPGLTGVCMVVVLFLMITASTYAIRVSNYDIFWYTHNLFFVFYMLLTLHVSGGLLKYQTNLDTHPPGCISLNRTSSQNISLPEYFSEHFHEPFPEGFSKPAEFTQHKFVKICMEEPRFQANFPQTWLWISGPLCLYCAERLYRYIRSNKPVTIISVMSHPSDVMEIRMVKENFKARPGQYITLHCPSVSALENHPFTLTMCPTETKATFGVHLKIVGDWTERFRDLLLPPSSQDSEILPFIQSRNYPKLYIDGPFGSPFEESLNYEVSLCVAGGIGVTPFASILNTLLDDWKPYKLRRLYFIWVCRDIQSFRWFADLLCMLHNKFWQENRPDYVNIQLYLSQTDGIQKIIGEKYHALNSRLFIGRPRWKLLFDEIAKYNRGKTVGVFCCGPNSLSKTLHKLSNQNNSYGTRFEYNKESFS
Test [10] addresses NADPH oxidase 5 (Homo sapiens) (UniProt Q96PH1). The test is described as follows: compounds shifting NOX5 Amplex Red fluorescence – cell-based, HEK293-NOX5, NOX inhibitor project, primary screen (AID 1161). The note with it: HEK293-NOX5, ionomycin, 45 min, higher = more signal.

Calls of active or inactive are those of the source.

Sequence of NADPH oxidase 5 (Homo sapiens) (Q96PH1 whole entry, looked up): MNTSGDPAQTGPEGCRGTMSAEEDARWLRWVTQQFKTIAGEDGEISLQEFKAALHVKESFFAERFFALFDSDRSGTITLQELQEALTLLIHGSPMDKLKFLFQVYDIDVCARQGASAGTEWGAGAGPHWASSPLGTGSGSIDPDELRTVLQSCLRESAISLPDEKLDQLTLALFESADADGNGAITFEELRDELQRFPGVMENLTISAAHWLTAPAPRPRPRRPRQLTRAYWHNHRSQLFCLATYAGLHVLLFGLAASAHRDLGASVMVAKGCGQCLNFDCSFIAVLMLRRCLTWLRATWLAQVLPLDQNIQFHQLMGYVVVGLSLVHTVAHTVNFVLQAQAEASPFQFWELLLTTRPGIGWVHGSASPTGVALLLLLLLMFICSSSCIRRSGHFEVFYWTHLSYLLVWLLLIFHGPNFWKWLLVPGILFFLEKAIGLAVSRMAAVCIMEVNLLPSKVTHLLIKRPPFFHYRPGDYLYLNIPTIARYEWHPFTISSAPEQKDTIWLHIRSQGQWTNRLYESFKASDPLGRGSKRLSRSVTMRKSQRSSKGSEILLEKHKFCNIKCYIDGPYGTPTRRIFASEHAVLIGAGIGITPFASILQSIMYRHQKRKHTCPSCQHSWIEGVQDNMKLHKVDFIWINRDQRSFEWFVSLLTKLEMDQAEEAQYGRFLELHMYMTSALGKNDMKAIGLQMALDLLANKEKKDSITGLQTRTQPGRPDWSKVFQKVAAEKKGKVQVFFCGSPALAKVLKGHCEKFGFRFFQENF

For the compound `C=C(/C(=C/C[C@H](OC(=O)c1ccncc1)c1ccc(CO)o1)c1cc(C(=O)OC)ccc1OC)C(C)C`, the z-score in [1] is -0.23 (inactive); in test [3], 3.3 (inactive); in test [4] it was 0.365 (inactive); in test [5], 1.25 (inactive); in [6], 0.136 (inactive); in test [7] it was -0.578. For the same compound, the results for the z-score in test [8], in test [9] and in test [10] were -1.06 (inactive), -0.154 (inactive) and -0.6, respectively. The composite z-score in [2] was 0.0187.
Regarding `CC(C)[Si](C#CCCCC#N)(O[C@H](c1ccccc1)c1cn([C@H](CO)Cc2ccccc2)nn1)C(C)C`, the z-score in [1] was 1.72 (inactive); in [3] it was 1.31 (inactive); in test [4] it was 0.4 (inactive); in test [5], -0.138 (inactive); in [6], 0.0616 (inactive); in test [7], -0.013. Besides, the z-score in test [8] was -0.777 (inactive); in test [9] it was 0.789 (inactive); in [10], 0.317. Besides, the composite z-score in test [2] is -0.187.
Regarding `Cc1ccc(S[C@]2(C(=O)O)CC(=O)N(Cc3ccccc3Cl)[C@@H]2c2ccc(CO)cc2I)cc1`, the z-score is -0.754 (inactive) in test [1]; 8.88 (active) in test [3]; 1.4 (inactive) in test [4]; 0.767 (inactive) in test [5]; 0.744 (inactive) in test [6]; -0.0366 in test [7]. For the same compound, the z-score is 3.66 (inactive) in [8], -2.51 (inactive) in [9] and -0.915 in test [10]. The compound also yielded a composite z-score in test [2] of -0.814.
For `CC(C)N1CC=CC23O[C@@H]4C=CCOC(=O)[C@@H]4[C@H]2C(=O)N(CCCO)[C@@H]3C1=O` (stereo not given in full), the z-score is 2.97 (inactive) in test [1]; 1.08 (inactive) in [3]; 0.0983 (inactive) in test [4]; 0.976 (inactive) in [5]; -0.137 (inactive) in test [6]; 1.89 in test [7]. Further, the figures for the z-score in test [8], in test [9] and in test [10] were 0.0484 (inactive), -1.52 (inactive) and -1.36, respectively. This compound also returned a composite z-score in test [2] of -0.14.
Regarding `CCC[C@@H]1C[C@@]1(CCC)[C@@H](NC(=O)OCc1ccccc1)c1ccc(-c2ccccc2)cc1`, the z-score in test [1] is -1.07 (inactive); in [3], 3.2 (inactive); in [4], 0.81 (inactive); in [5], -0.221 (inactive); in [6], 0.224 (inactive); in [7] it was 0.542. The z-score in test [8] was -0.648 (inactive); in test [9] it was -1.45 (inactive); in [10] it was 0.0161. This compound had a composite z-score in [2] of 0.545.
In the case of `COc1ccccc1CN1C(=O)c2ccccc2[C@@]2(Cc3ccccc3N(CC(F)(F)F)C2=O)[C@@H]1c1ccc(CO)cc1`, the z-score is 0.254 (inactive) in [1]; 0.252 (inactive) in test [3]; 0.633 (inactive) in [4]; -1.9 (inactive) in test [5]; 0.206 (inactive) in test [6]; -0.309 in [7]. Besides, the z-score in test [8] was -0.802 (inactive); in test [9] it was -0.565 (inactive); in [10] it was -0.154. In test [2], this compound returned a composite z-score of 0.0623.
Consider `COc1ccc([Si](C)(C)[C@@H]2[C@@H](CC(=O)N(CCO)Cc3ccccc3)O[C@]3(C(=O)N(Cc4cccc(N5C(=O)c6cccc7cccc5c67)c4)c4ccccc43)[C@H]2C)cc1`, for which the z-score is 2.02 (inactive) in test [1]; 4.59 (inactive) in test [3]; 0.343 (inactive) in test [4]; -0.667 (inactive) in test [5]; -0.526 (inactive) in test [6]; 1.92 in [7]. The z-score is 1.09 (inactive) in test [8], 1.09 (inactive) in [9] and 3 in test [10]. In test [2], this compound returned a composite z-score of 0.287.
With `O=C1N(Cc2ccccc2)c2ccccc2[C@@H]2OC(c3ccc(OCCCO)cc3)=N[C@]12Cc1ccccc1`, the z-score is 0.65 (inactive) in test [1]; 29.4 (active) in test [3]; 26.1 (active) in test [4]; 4.66 (inactive) in test [5]; 2.38 (inactive) in test [6]; 0.724 in test [7]. Also, the z-score is -1.08 (inactive) in [8], -0.653 (inactive) in test [9] and -2.11 in [10]. The composite z-score in [2] was -0.0896.
Take `COCCOC(=O)N1C(=O)[C@@]2(c3cc(C#CC4(O)CCCCCC4)ccc31)[C@H](c1ccc(O)cc1)N1[C@H](c3ccccc3)[C@H](c3ccccc3)OC(=O)[C@H]1[C@@H]2C(=O)NC[C@H](O)c1ccccc1`: the z-score is -0.686 (inactive) in test [1]; 1.14 (inactive) in test [3]; 0.487 (inactive) in test [4]; -1.17 (inactive) in test [5]; 0.196 (inactive) in [6]; 0.101 in test [7]. For the same compound, the z-score in [8] was 1.97 (inactive); in [9], 0.895 (inactive); in test [10], 1.2. In addition, the composite z-score in test [2] came to 0.405.
For the compound `COCC1=C2[C@@H](CCc3ccccc3)OB(O)C[C@@H]2[C@@H]2C(=O)C=CC(=O)[C@@H]2C1`, the z-score in test [1] is -0.204 (inactive); in test [3], 2.09 (inactive); in test [4], -0.122 (inactive); in test [5] it was -0.623 (inactive); in test [6] it was -0.0621 (inactive); in test [7] it was 0.154. For the same compound, the figures for the z-score in test [8], in test [9] and in test [10] were -0.109 (inactive), -0.383 (inactive) and 1.01, respectively. In addition, the composite z-score in [2] was -0.0386.
Turning to `Cc1ccc(S[C@]2(C(=O)O)CC(=O)N(C3Cc4ccccc4C3)[C@@H]2c2ccc(CO)cc2)cc1`, the z-score in test [1] was -0.0458 (inactive); in test [3] it was 3.54 (inactive); in test [4], -0.273 (inactive); in test [5], 0.385 (inactive); in test [6] it was -0.333 (inactive); in [7], -0.401. Besides, the values for the z-score in test [8], in test [9] and in test [10] were -0.0451 (inactive), -0.498 (inactive) and 1.58, respectively. The same compound registered a composite z-score in [2] of 0.212.
Regarding `CCOC(=O)C1=CC[C@@H](c2ccc(OCc3ccccc3)c(OC)c2)N(S(=O)(=O)c2ccc(C)cc2)[C@H]1c1ccc(SC)cc1`, the z-score in test [1] is -1.21 (inactive); in [3] it was 0.658 (inactive); in test [4] it was 0.9 (inactive); in test [5], 0.692 (inactive); in test [6], 0.387 (inactive); in test [7], -0.635. Moreover, the z-score is 0.877 (inactive) in test [8], 0.0161 (inactive) in [9] and -0.508 in [10]. The composite z-score in test [2] turned out to be 0.524.
Regarding `COC(=O)[C@@]1(Cc2ccccc2)[C@H]2c3cc(C(=O)N(C)C)n(CCc4ccc(O)c(OC)c4)c3C[C@H]2CN1C(=O)c1ccccc1`, the z-score in test [1] is -0.873 (inactive); in test [3] it was 0.318 (inactive); in test [4], 0.277 (inactive); in test [5] it was -0.692 (inactive); in [6] it was 0.667 (inactive); in [7], -0.565. Further, the z-score is 0.0564 (inactive) in test [8], -0.485 (inactive) in [9] and -0.207 in test [10]. The compound also displayed a composite z-score in [2] of 1.11.
